Experimental findings from PubChem BioAssay AID2284376 (EPA ToxCast) are described below.

Active and inactive are the calls of the source. The calls were made as follows: active = hit-call score of the fitted dose curve at least 0.9, where 1 is the maximum; inactive = score below 0.9.

This assay has as its target Peroxisome proliferator-activated receptor gamma (Homo sapiens) (UniProt P37231). Nature of the assay: ERF_TW_NR_COA_hPPARG: Eurofins (ERF) Nuclear Receptor (NR) Functional Coactivator Assay for human Peroxisome Proliferator-activated Receptor gamma (PPARg) Agonism, conducted at Taiwan lab site. How it is done: ERF_TW_NR_COA_hPPARG is a biochemical, single-readout assay that uses extracted gene-proteins in a cell-free assay. Measurements were taken 16 hours after chemical dosing in a 96-well plate. See PPARgamma Human NHR Functional Agonist Coactivator Assay, Panlabs.ERF_TW_NR_COA_hPPARG is an assay component calculated from the ERF_TW_NR_COA_hPPARG assay. It is designed to measure FRET using a type of binding reporter as detected by fluorescence intensity of rosiglitazone with fluorimetry technology.Data from the assay component ERF_TW_NR_COA_hPPARG was analyzed at the assay endpoint, ERF_TW_NR_COA_hPPARG, in the positive analysis fitting direction relative to DMSO as the negative control and baseline of activity. Using a type of binding reporter, gain-of-signal activity can be used to understand changes in binding as they relate to gene PPARG. To generalize the intended target to other relatable targets, this assay endpoint is annotated to the nuclear receptor intended target family, where the subfamily is non-steroidal.
Human recombinant PPARgamma receptors expressed in insect cells are used. […] Determination of the amount of complex formed is read spectrofluorimetrically (excitation: 337 nm, emission: 520/490 nm). Test compound-induced increase fluorescence by 50 percent or more (>/=50%) relative to 1 uM GW1929 response indicates possible PPARgamma receptor agonist activity. […]

Sequence of Peroxisome proliferator-activated receptor gamma (Homo sapiens) (P37231 whole entry, looked up): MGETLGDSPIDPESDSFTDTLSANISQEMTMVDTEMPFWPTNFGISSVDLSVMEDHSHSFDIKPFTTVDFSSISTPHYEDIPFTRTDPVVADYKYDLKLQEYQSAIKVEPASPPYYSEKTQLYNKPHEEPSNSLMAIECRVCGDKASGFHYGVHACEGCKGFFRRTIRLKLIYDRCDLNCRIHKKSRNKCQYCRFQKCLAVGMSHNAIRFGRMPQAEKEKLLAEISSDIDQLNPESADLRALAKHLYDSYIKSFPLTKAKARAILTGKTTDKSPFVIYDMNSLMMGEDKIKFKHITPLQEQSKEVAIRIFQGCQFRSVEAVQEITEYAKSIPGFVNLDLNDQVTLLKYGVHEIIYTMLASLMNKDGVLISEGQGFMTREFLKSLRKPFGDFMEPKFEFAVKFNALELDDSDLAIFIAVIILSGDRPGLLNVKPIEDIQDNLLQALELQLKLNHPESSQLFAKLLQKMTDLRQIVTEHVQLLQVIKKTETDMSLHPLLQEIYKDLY

Regarding `O=S(=O)(O)C(F)(F)C(F)(F)C(F)(F)C(F)(F)C(F)(F)C(F)(F)C(F)(F)C(F)(F)F`, the molecule was classed as inactive.
